An excerpt weighted towards active compounds, which were near 19% of everything screened.
IL1B secr inh: inflammasome signaling inhibition, IL-1 beta readout | THP-1 LPS/ATP IL-1B secretion, AlphaLISA, 16 h; hits give low values | activity change, % at 57.5 µM | 4.7% of 360,000 active | AID 743279; in the data active = activity change below about -50%; inconclusive = mostly about -30% to -49%
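Secreted IL-1B measured by AlphaLISA bead assay after 16 h compound exposure of THP-1 cells; compounds (final up to 57.5 uM) added 1 h before LPS (250 ng/mL) and ATP (1.25 mM) stimulation; lower signal means less secretion.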
DT40 TDP1 CPT: growth inhibition of DT40 Tdp1-/-;hTDP1 cells with camptothecin (screen for TDP1 inhibitors). AID 686979. Potency, µM (top dose mostly 46.2 µM), without a hit: top-dose activity change, negative = growth inhibition, hits mostly inhibitors. chicken DT40 Tdp1-/-;hTDP1 cells + 20 nM CPT, ATP luminescence, 48 h. 12% of 420,000 active; also: potency is read from the fitted curve at half-maximal effect; nearly all actives have a fitted effect of over 55% in size
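Chicken DT40 Tdp1-/- cells complemented with human TDP1, 400 cells/well, exposed to compounds plus 20 nM camptothecin for at least 48 h at 37 C; viability read as ATP content by CellTiter-Glo luminescence.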
HT1080 IDH1KD tx: HT-1080 IDH1 knockdown cell toxicity (counter line); HT-1080 IDH1 knockdown viability, ATP luminescence, 48 h; Potency, µM (highest dose often 46.1 µM), inactives show top-dose activity, negative = toxicity, usual class: cytotoxic; 2% of 360,000 active; AID 686971;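 also: potency is read from the fitted curve at half-maximal effect; 0% = DMSO wells and -100% = cell-free medium wells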
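Luminescent ATP read-out (CellTiter-Glo, 10 min at room temperature) after 48 h compound exposure at 37 °C gave viability of IDH1-knockdown HT-1080 cells. Activity was normalised to DMSO and cell-free wells, then fitted as concentration-response curves.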
HT1080-NT tox: kills 2HG-producing HT-1080-NT fibrosarcoma cells. HT-1080-NT fibrosarcoma viability, CellTiter-Glo ATP luminescence, 48 h. Potency, µM (series often up to 46.1 µM), for the others: at the highest dose activity, negative = less viability, actives largely listed as cytotoxic. 1.6% of 360,000 active. AID 686970;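 also: NT is the 2HG producing partner of a matched IDH1 knockdown line; potency is read from the fitted curve at half-maximal effect; 0% = DMSO-treated cells and -100% = media-only wells without cells; nearly all actives have a fitted effect of over 55% in size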
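HT-1080-NT; 750 cells/well; 5% FBS RPMI; 48 h compound, 37 degrees C; CellTiter-Glo luminescence; curve fitting and curve-class assignment.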
DT40 TDP1 no CPT: qHTS for Inhibitors of human tyrosyl-DNA phosphodiesterase 1 (TDP1): qHTS in cells in absence of CPT; DT40 Tdp1-/- hTDP1 cells, no CPT, ATP luminescence, 48 h; Potency, µM (top dose mostly 46.2 µM), inactives show top-dose activity change, negative = growth inhibition, most hits filed as inhibitors; 15% of 420,000 active; also: potency is read from the fitted curve at half-maximal effect; nearly all actives have a fitted effect of over 55% in size
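Growth of hTDP1-complemented DT40 Tdp1-knockout cells is measured by ATP luminescence after at least 48 hr compound exposure at 37 °C, with DMSO substituting for the 20 nM CPT used in the parallel screen.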
* hit, by the source's call; i = inactive; ? = inconclusive; . = no result shown. Unless noted, calls follow the shape of the dose curve; as a rule, active = well fitted curve in the direction sought with a large enough effect; inconclusive = small, poorly fitted or top-dose-only effect, or another doubt; inactive = no such curve, though single readings can be large; an effect the other way counts as inactive or inconclusive. Unless noted, % is scaled to controls: 0 for no effect and ±100 for the full control effect.

SMILES	IL1B secr inh	DT40 TDP1 CPT	HT1080 IDH1KD tx	HT1080-NT tox	DT40 TDP1 no CPT
CCOC(=O)c1ccc(NC(=O)C(Cc2ccccc2)NS(=O)(=O)c2ccc(Br)s2)cc1 (configuration not stated)	.	2%	.	.	2%
CC(=O)c1ccc(-n2nnnc2SCC(=O)Nc2cccc(NC(=O)c3ccco3)c2)cc1	17	?	?	-23%	?
O=C(Nc1ccc2c(c1)OCO2)c1csc([C@@H]2C[C@H](O)[C@@H](CO)O2)n1	8	-22%	-11%	-2%	-18%
CCc1cc(C(=O)c2ccc(Br)cc2)c(NC(=O)CN(CC)CC)s1	-7	?	0%	0%	-24%
O=C(Cn1ccc(C(F)(F)F)n1)N/N=C/c1ccc(N2CCOCC2)cc1	5	6%	?	-27%	2%
Cc1ccc(OCCN2CCC2(C)C(=O)NCc2ccc(C(F)(F)F)cc2)cc1 (configuration not stated)	-19	?	?	?	21µM*
CN(C)c1ccc(/C=N/n2c(C3CCCCC3)n[nH]c2=S)cc1	-62*	?	-12%	-16%	16µM*
COC(=O)c1ccc(N=C2S/C(=C\c3cc(C)n(-c4cccnc4)c3C)C(=O)N2C)cc1	?	?	0%	-6%	18µM*
COc1cc(CCCN2C(=S)NC[C@@H]2c2ccccc2)cc(OC)c1OC	1	26µM*	-4%	4%	16µM*
Cc1ccccc1NC(=O)Cn1c(=O)n(Cc2ccc3c(c2)OCO3)c(=O)c2ccc(C(=O)NC3CCCCC3)cc21	.	5.8µM*	.	.	7.3µM*
CCOC(=O)[C@]12CCC=C1N(Cc1ccc(Cl)cc1Cl)C(=O)[C@H](CC(=O)N1CCCCC1)C2	13	?	?	?	?
Cc1cccc(-n2ccnc2SCC(=O)Nc2ccc(F)cc2F)c1C	.	16µM*	.	.	21µM*
COc1ccc(OC)c(NC(=O)CSc2nnc3ccc4ccccc4n23)c1	.	?	.	.	21µM*
COCCNc1nc(NCc2cccc(OC)c2)c2sccc2n1	-2	15µM*	-17%	-1%	18µM*
CCOc1ccc(OCC)c(Nc2nc3ccc(C(=O)c4ccccc4)cc3n3cnnc23)c1	.	-20%	.	.	-10%
CC1CCCN(S(=O)(=O)c2ccc(NC(=O)CNC3CCCC3)cc2)C1 (configuration not stated)	?	?	-5%	-20%	?
CC(=O)c1ccccc1NC(=O)c1ccc2c(c1)NC(=O)C(C)S2 (configuration not stated)	-6	21µM*	-8%	-29%	?
CCN(CC)c1nc(N)c(C#N)c(CC#N)c1C#N	48	-24%	2%	-4%	-19%
O=c1ccn([C@@H]2O[C@H](COP(=O)(O)O)[C@@H](O)[C@H]2O)c(=O)[nH]1	.	?	.	.	-21%
O=C(NNC(=O)c1cnccn1)c1ccc(Cl)cc1	23	?	-20%	-15%	15µM*
O=C(CCC1CCCN(c2ncccn2)C1)NCc1ccc(F)c(F)c1 (configuration not stated)	9	-36%	0%	5%	-24%
O=S(=O)(Nc1ccncc1)c1ccc(Cl)c(Cl)c1	4	-8%	2%	-11%	-8%
COc1ccc(C(=O)NC(C)c2ccc(-n3ccnc3)cc2)c(OC)c1 (configuration not stated)	0	?	-3%	9%	-14%
COc1ccc(CCNC(=O)c2ccccc2OCc2c(C)noc2C)cc1	4	?	-8%	-2%	?
CC(C)C[C@@H](CN1CCCC1CN1C(=S)NC[C@@H]1Cc1ccc(O)cc1)N1C[C@H](Cc2ccccc2)N(CCc2ccccc2)C1=S (some centres not stated)	-16	?	1%	-3%	15µM*
SMILES	IL1B secr inh	DT40 TDP1 CPT	HT1080 IDH1KD tx	HT1080-NT tox	DT40 TDP1 no CPT
CC1CCCN(S(=O)(=O)c2ccc(C(=O)Nc3nnc(-c4ccco4)o3)cc2)C1 (configuration not stated)	28	8.2µM*	17%	-8%	7.3µM*
CC(C)C1=CC2=CC[C@@H]3[C@](C)(CCC[C@@]3(C)C(=O)O)[C@H]2CC1	.	-8%	.	.	-5%
NC(=S)N/N=C/c1coc2ccc(Cl)cc2c1=O	10	4%	0%	0%	-20%
COc1cc2c(cc1OC)CN(S(=O)(=O)c1cccc(F)c1)CC2	4	-3%	0%	-14%	15%
COc1cccc(NC(=O)Cn2c(=O)n(CCC(=O)NC3CCN(Cc4ccccc4)CC3)c(=O)c3ccccc32)c1	26	-18%	-2%	-2%	11%
CCOc1ccc(CCNC(=O)c2ccc(CSCc3ccccc3C)o2)cc1OCC	.	16µM*	.	.	16µM*
Cc1ccc(S(=O)(=O)/N=C2\C(=O)c3ccccc3C([O-])=C2n2cc[n+](CCC(C)C)c2)cc1	44	16µM*	10µM*	?	16µM*
COc1ccc(CC(=O)c2ccc(OC)c(OC)c2C)cc1OC	-3	?	-18%	?	?
CCN(CC)c1ccc(N)cc1	-66*	1.8µM*	15µM*	8.2µM*	1.6µM*
CC(C)(C)c1ccc(C(=O)Nc2ccc(C(=O)OCc3cc(=O)n4ccsc4n3)cc2)cc1	.	21µM*	.	.	21µM*
CCn1c(NCc2c[nH]c3ccccc23)nc2ccccc21	?	?	-29%	?	?
O=C(NC1CC(=O)N(c2cccc(F)c2)C1)c1ccc(S(=O)(=O)N2CCOCC2)cc1 (configuration not stated)	.	-3%	.	.	?
Cc1ccc(CCC(=O)Nc2ccc([N+](=O)[O-])cc2)o1	-74*	-15%	-29%	-20%	?
COc1cc(/C=N/n2c(C)n[nH]c2=S)ccc1OCc1ccc(F)cc1	7	?	2%	-2%	18µM*
CC(C)(C)c1ccc(S(=O)(=O)NNC(=O)c2cc3ccccc3[nH]2)cc1	5	?	21µM*	21µM*	?
CC(C)Oc1cc(F)ccc1-c1cc(C(=O)NC2CCCCC2)[nH]n1	0	21µM*	3%	5%	?
CCOc1ccccc1NC(=O)CCc1c(C)nc2cc(-c3ccccc3)nn2c1C	.	18µM*	.	.	12µM*
CC(=Cc1cccs1)C(=O)c1ccccc1	12	-5%	0%	10%	?
Cc1ccc(S(=O)(=O)N2CCC(C(=O)OCC(=O)N3CCCC3=O)CC2)cc1C	-2	-9%	15%	9%	7%
Cc1noc(C)c1C(=O)OCC(=O)Nc1c(F)cccc1F	8	16µM*	4%	7%	18µM*
CCCCc1ccc(NC(=O)CN2C(=O)C3CCCCC3C2=O)cc1 (configuration not stated)	-76*	?	-2%	-7%	?
COc1cc(/C=C(\C#N)c2nc3ccccc3[nH]2)ccc1OCc1cccc(C(F)(F)F)c1	.	12µM*	.	.	9.2µM*
CC(=O)c1ccc(Nc2ccc([N+](=O)[O-])c3nonc23)cc1	-12	?	?	?	23µM*
O=C1C2CC=CCC2C(=O)N1c1ccc(N2CCN(c3ccccn3)CC2)c([N+](=O)[O-])c1 (configuration not stated)	6	?	2%	?	16µM*
CCOc1ccc(NC(=O)CN(c2ccc(OC)c(OC)c2)S(=O)(=O)c2ccc(C)cc2)cc1	74	0%	2%	5%	8%
CN(C)c1ccc(-c2cccc(C3CC=CC4C3C(=O)N(Cc3ccccc3)C4c3ccc(C(F)(F)F)cc3)c2)cc1 (configuration not stated)	27	12µM*	1%	0%	23µM*
COCCNC(=S)N(CCc1c(C)[nH]c2ccc(F)cc12)Cc1ccc(C)cc1	-73*	?	?	?	18µM*
